According to the supplement of paper PMC6607015:
Counter-ions that a name gives are not always drawn.

Columns and labels:
Settings in all cases: compound concentration in added solution (µM; 5 µl added to 20 µl cells): 10; 18 h
A431 [1] = experiment: LBPA endosome anti-LBPA integrated intensity (sum per cell), Z-score; higher = more LBPA staining
Method in brief: (§1)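 Per-cell integrated LBPA or filipin intensity, whole-cell or within LBPA endosomes, is expressed as Z-scores normalised in AcuityXpress. HeLa MZ or A431 cells, 3,500 per well in 20 µl, sat on 5 µl of 10 µM compound solution in duplicate 384-well imaging plates for 18 h. They were then fixed in 4% PFA, stained, imaged in four 20× fields per well and segmented using MetaXpress.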

HeLa MZ [2] = experiment: as above
Method in brief: as §1

A431 [3] = experiment: whole-cell filipin (free cholesterol) integrated intensity, Z-score; higher = more cholesterol staining
Method in brief: as §1

HeLa MZ [4] = experiment: as above
Method in brief: as §1

A431 [5] = experiment: filipin (cholesterol) integrated intensity within LBPA endosomes, Z-score; higher = more cholesterol in LBPA endosomes
Method in brief: as §1

HeLa MZ [6] = experiment: as above
Method in brief: as §1

Row | SMILES | LBPA endosome anti-LBPA integrated intensity (z-score) (A431 [1]) | LBPA endosome anti-LBPA integrated intensity (z-score) (HeLa MZ [2]) | whole-cell filipin (z-score) (A431 [3]) | whole-cell filipin (z-score) (HeLa MZ [4]) | filipin (z-score) (A431 [5]) | filipin (z-score) (HeLa MZ [6])
1 | CC[N+](C)(CC)CCOC(=O)C1c2ccccc2Oc2ccccc21 [Methantheline bromide] | -0.356 | -0.164 | -0.155 | -0.214 | -0.359 | -0.379
2 | CN1CCC(=C2c3ccccc3CC(=O)c3sccc32)CC1 [Ketotifen fumarate] | 0.0746 | 0.508 | 0.273 | -0.159 | 0.289 | 0.175
3 | COc1ccc(CN(CCN(C)C)c2ccccn2)cc1 [Pyrilamine maleate] | -0.379 | 0.813 | -0.723 | -0.374 | -0.426 | 0.0714
4 | CCOC(=O)C1=C[C@]2(CC)CCCN3CCc4c(n1c1ccccc41)[C@@H]32 [Vinpocetine] | -0.0891 | 0.52 | -0.413 | -0.464 | -0.326 | -0.0256
5 | CCOc1ccc2c(c1)C(C)=CC(C)(C)N2 [Ethoxyquin] | -0.421 | 0.201 | -0.319 | -0.546 | -0.467 | -0.418
6 | Cc1nccn1CC1CCc2c(c3ccccc3n2C)C1=O (stereo unspecified) [Ondansetron Hydrochloride] | 0.526 | 1.23 | -0.22 | 0.362 | -0.149 | 0.186
7 | CC(=O)Nc1nnc(S(N)(=O)=O)s1 [Acetazolamide] | -0.546 | -1.16 | -0.799 | -0.564 | -0.395 | -0.429
8 | CC[C@H](C)[C@H](N)C1=N[C@H](C(=O)N[C@@H](CC(C)C)C(=O)N[C@H](CCC(=O)O)C(=O)N[C@H](C(=O)N[C@H]2CCCCNC(=O)[C@H](CC(N)=O)NC(=O)[C@@H](CC(=O)O)NC(=O)[C@H](Cc3cnc[nH]3)NC(=O)[C@@H](Cc3ccccc3)NC(=O)[C@H]([C@@H](C)CC)NC(=O)[C@@H](CCCN)NC2=O)[C@@H](C)CC)CS1 [Bacitracin] | -0.168 | 0.277 | -0.0253 | 0.293 | -0.368 | -0.388
9 | Nc1ccc(S(=O)(=O)Nc2nccs2)cc1 [Sulfathiazole] | -0.403 | -0.679 | -0.453 | 0.103 | -0.36 | -0.308
10 | O=C(O)Cc1ccc(-c2ccccc2)cc1 [Felbinac] | -0.537 | -0.83 | -0.402 | -0.285 | -0.525 | -0.491
11 | CN(C)CCC(c1ccc(Br)cc1)c1ccccn1 (stereo unspecified) [Brompheniramine maleate] | -0.686 | -0.0361 | -0.609 | -0.596 | -0.344 | 0.233
12 | CO[C@@H]1[C@@H](O[C@@H]2O[C@H](C)[C@@H](O[C@H]3C[C@@](C)(O)[C@@H](OC(=O)CC(C)C)[C@H](C)O3)[C@H](N(C)C)[C@H]2O)[C@@H](CC=O)C[C@@H](C)[C@@H](O)/C=C/C=C/C[C@@H](C)OC(=O)C[C@H]1OC(C)=O [Josamycin] | 0.115 | -0.222 | -0.459 | -0.645 | -0.106 | -0.348
13 | CCOC(=O)C1=C(C)NC(C)=C(C(=O)OC)C1c1cccc([N+](=O)[O-])c1 (stereo unspecified) [Nitrendipine] | -0.341 | 0.238 | -0.283 | 0.00443 | -0.327 | -0.297
14 | CC1CCc2cc(F)cc3c(=O)c(C(=O)O)cn1c23 (stereo unspecified) [Flumequine] | -0.63 | -0.763 | -0.836 | -0.225 | -0.543 | -0.72
15 | COc1ccccc1N1CCN(CCCNc2cc(=O)n(C)c(=O)n2C)CC1 [Urapidil hydrochloride] | -0.297 | 0.724 | -0.315 | 0.116 | -0.29 | -0.0207
16 | CCOC(=O)NNc1nncc2ccccc12 [Todralazine hydrochloride] | -0.642 | -1.72 | -0.897 | -0.795 | -0.572 | -0.622
17 | Cc1cc2c(s1)Nc1ccccc1N=C2N1CCN(C)CC1 [Olanzapine] | 0.0572 | 1.62 | 0.197 | 0.311 | 0.151 | 0.615
18 | NCCCCCC(=O)O [Aminocaproic acid] | -0.515 | -0.605 | -0.556 | -0.716 | -0.511 | -0.479

Row | SMILES | LBPA endosome anti-LBPA integrated intensity (z-score) (A431 [1]) | LBPA endosome anti-LBPA integrated intensity (z-score) (HeLa MZ [2]) | whole-cell filipin (z-score) (A431 [3]) | whole-cell filipin (z-score) (HeLa MZ [4]) | filipin (z-score) (A431 [5]) | filipin (z-score) (HeLa MZ [6])
19 | CC(C)(S)[C@@H](N)C(=O)O [Penicillamine] | -0.535 | -0.589 | -0.551 | -0.607 | -0.469 | -0.553
20 | O=C(O)c1cccnc1Nc1cccc(C(F)(F)F)c1 [Niflumic acid] | -0.414 | -0.666 | -0.705 | -0.278 | -0.444 | -0.519
21 | C/C(=C(\CCOP(=O)(O)O)SC(=O)c1ccccc1)N(C=O)Cc1cnc(C)nc1N [Benfotiamine] | -0.532 | -0.653 | -0.469 | -0.157 | -0.411 | -0.31
22 | CC[C@H](C)C(=O)O[C@H]1C[C@@H](C)C=C2C=C[C@H](C)[C@H](CC[C@@H]3C[C@@H](O)CC(=O)O3)[C@H]21 [Lovastatin] | -0.976 | -1.31 | -0.714 | -0.104 | -0.696 | 0.121
23 | O=C(NCCO[N+](=O)[O-])c1cccnc1 [Nicorandil] | -0.51 | -0.536 | -0.699 | -0.868 | -0.497 | -0.545
24 | CCCCc1cc2ccccc2c(OCCN(C)C)n1 [Dimethisoquin hydrochloride] | 2.89 | 2.04 | 2.32 | 0.247 | 2.27 | 0.845
25 | CN(C)CCOC(c1ccc(Cl)cc1)c1ccccn1 (stereo unspecified) [Carbinoxamine maleate salt] | -0.697 | -0.856 | -0.5 | -0.502 | -0.442 | -0.169
26 | O=C(O)Cc1cc(I)c(Oc2ccc(O)c(I)c2)c(I)c1 [Tiratricol, 3,3',5-triiodothyroacetic acid] | -0.369 | 0.145 | -0.472 | -0.883 | -0.548 | -0.66
27 | COc1cc2nc(N3CCN(C(=O)C4COc5ccccc5O4)CC3)nc(N)c2cc1OC (stereo unspecified) [Doxazosin mesylate] | 3.8 | 3.08 | 2.89 | 1.62 | 2.83 | 2.39
28 | O=c1cc(-c2ccc(O)c(O)c2)oc2cc(O)cc(O)c12 [Luteolin] | -0.401 | 0.459 | -0.523 | -0.0366 | -0.468 | -0.425
29 | O=C(NCC(O)CO)c1c(I)c(C(=O)NCC(O)CO)c(I)c(N(CCO)C(=O)CO)c1I (stereo unspecified) [Ioversol] | -0.561 | -1.26 | -0.43 | -0.621 | -0.499 | -0.701
30 | CCOC(=O)Nc1ccc2c(c1)N(C(=O)CCN1CCOCC1)c1ccccc1S2 [Moricizine hydrochloride] | -0.59 | 0.328 | -0.0401 | 0.0759 | -0.436 | 0.233
31 | O=C(CCCN1CC=C(n2c(=O)[nH]c3ccccc32)CC1)c1ccc(F)cc1 [Droperidol] | 0.278 | 1.75 | 0.378 | 0.978 | 0.193 | 0.762
32 | C=CC(N)CCC(=O)O (stereo unspecified) [Vigabatrin] | -0.513 | -0.602 | -1.01 | -0.729 | -0.566 | -0.59
33 | NCc1ccccc1CC(=O)N[C@@H]1C(=O)N2C(C(=O)O)=C(CSc3nnnn3CC(=O)O)CS[C@H]12 [Ceforanide] | -0.318 | -0.0362 | -0.326 | -0.285 | -0.513 | -0.563
34 | Cc1c(Cl)cccc1Nc1ncccc1C(=O)O [Clonixin Lysinate] | -0.476 | -1.1 | -0.0028 | -0.353 | -0.486 | -0.62
35 | CN(C)c1nc(N(C)C)nc(N(C)C)n1 [Altretamine] | -0.54 | -1.33 | -0.283 | -0.6 | -0.517 | -0.671
36 | C[C@H]1C[C@H]2[C@@H]3CCC4=CC(=O)C=C[C@]4(C)[C@@]3(F)[C@@H](O)C[C@]2(C)[C@@]1(O)C(=O)CO [Betamethasone] | -0.442 | -0.354 | -0.547 | -0.354 | -0.536 | -0.463
